A3A deaminase – inhibitors of human APOBEC3A DNA deaminase. P31941. recombinant A3A, FAM/TAMRA ssDNA deamination fluorescence. 330,000 compounds, 0.41% hits. inhibition, % at 20 µM;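 active = at least 40% inhibition at 20 µM here, with at most 30% in a related deaminase screen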;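 note: plate controls were A3A with DMSO for no effect and wells lacking A3A enzyme for full effect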
MITF TRPM1 HTS – increases MITF-driven TRPM1 promoter luciferase signal | SK-MEL-5 TRPM1-promoter luciferase, 24 h; % of positive control, neutral wells = 0 | activation, % at 12.5 µM | 300,000 compounds, 0.75% hits | AID 588334;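 active = mean activation of at least 80% with every replicate also reaching 80%; inconclusive = mean reaches 80% but some replicate falls short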;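 note: 0% = neutral control wells and 100% = parthenolide positive control wells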
A3G deaminase – APOBEC3G (human) deaminase inhibition; recombinant A3G, ssDNA deamination FAM/TAMRA fluorescence; inhibition, % at 20 µM; 330,000 compounds, 0.28% hits; AID 493012;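 active = inhibition of at least 40% at 20 µM, with no more than 30% in the related APOBEC3A deaminase screen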;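 note: plate controls were DMSO wells with A3G for no effect and wells lacking A3G enzyme for full effect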
Target sequence (Q9HC16 whole entry, looked up): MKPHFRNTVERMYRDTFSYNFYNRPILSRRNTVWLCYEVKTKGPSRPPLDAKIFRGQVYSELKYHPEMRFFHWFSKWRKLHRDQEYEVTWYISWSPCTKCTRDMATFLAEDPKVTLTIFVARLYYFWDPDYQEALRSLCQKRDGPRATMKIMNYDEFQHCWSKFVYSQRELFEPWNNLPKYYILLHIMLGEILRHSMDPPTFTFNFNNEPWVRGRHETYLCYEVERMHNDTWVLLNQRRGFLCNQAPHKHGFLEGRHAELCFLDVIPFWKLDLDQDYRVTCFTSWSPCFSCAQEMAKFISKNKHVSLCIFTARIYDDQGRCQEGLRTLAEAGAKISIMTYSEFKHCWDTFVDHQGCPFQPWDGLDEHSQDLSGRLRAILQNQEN
Wnt act – Wnt/beta-catenin pathway activation; Wnt/beta-catenin reporter cell assay, activator, plate reader; AID 743398; activation, % at 9.35 µM; 300,000 compounds, 1.2% hits; in the data active = activation above about 30%, passing the limit was not always enough; inconclusive = no clear call, values can overlap the other calls;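 note: 0% = neutral control wells and 100% = positive control wells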
esBAF inh – SWI/SNF esBAF complex inhibition. mouse ES cells, Bmi1-luciferase knock-in reporter, 24 h; 100% = twice the neutral-well signal. reporter increase, % at 12.5 µM. 350,000 compounds, 2% hits. AID 602393; in the data active = activation above about 40%; inconclusive = no clear call, values can overlap the other calls;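 note: 0% = median of the plate's neutral control wells and 100% = double that signal; a rise in the Bmi1 reporter signal indicates esBAF inhibition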
PHOSPHO1 inh – inhibitors of human PHOSPHO1 phosphatase; Q8TCT1; recombinant PHOSPHO1, absorbance phosphatase assay; AID 1565; 290,000 compounds, 1.1% hits; inhibition, % at 13.3 µM; in the data active = inhibition above about 60%
Active calls of the source: *; ? = inconclusive; . = not tested or not shown. A selection: hits, their analogues and other compounds. The true share with any hit is near 3.6%.

SMILES	A3A deaminase	MITF TRPM1 HTS	A3G deaminase	Wnt act	esBAF inh	PHOSPHO1 inh
C[C@@H]1CCCCO[C@H](CN(C)S(=O)(=O)c2cccs2)[C@@H](C)CN([C@H](C)CO)C(=O)c2cc(N(C)C)ccc2O1	.	.	.	.	-2	.
COc1ccccc1OCCNC(=O)c1ccc(Br)cc1	-5	38	-7	13	56*	20
CC(=O)Nc1ccc2nc(-c3ccncc3)[nH]c2c1	2	-2	1	-7	-2	14
C[C@@H]1CN([C@@H](C)CO)C(=O)Cc2cc(NC(=O)Cn3cnnn3)ccc2O[C@H]1CN(C)Cc1ccc2c(c1)OCO2	.	.	.	.	-3	.
O=C(c1cccn2c(=O)c3cc4ccccc4cc3nc12)N1CCN(c2ccccc2)CC1	2	.	0	.	.	100*
CCOc1ccc(NC(=O)CSc2nccn2C)cc1	-2	56	-6	6	?	-1
O=C(c1ccncc1)N1CC[C@@H]2[C@H]1c1cc(-c3ccccc3)ccc1N[C@@H]2CO	.	.	.	.	1	.
COc1cc(N2C(=O)C=CC2=O)ccc1N1C(=O)C=CC1=O	.	-73	.	-11	.	.
COC(=O)c1cc(=O)nc2sc(-c3cccs3)nn12	2	-8	-11	.	-8	9
Cc1occc1C(=O)N/N=C/c1ccc2c(c1)OCO2	-1	8	-3	38*	-27	14
Clc1ccc(N=c2ssnc2Cl)nc1	-1	-18	20	6	.	92*
COc1ccccc1/C=C/C=N/n1c(-c2cc(C)[nH]n2)n[nH]c1=S	0	12	36	1	0	62*
Cc1cc(N/C=C/C(=O)c2ccc(Br)cc2)no1	1	105*	-8	33*	81*	8
CC(C)C(=O)Nc1ccc2c(c1)C(=O)N(C)[C@@H]1CC[C@@H](CC(=O)NCCCN(C)C)O[C@@H]1CO2	.	.	.	.	6	.
Cc1noc(C)c1S(=O)(=O)N(C)C[C@H]1OCCCC[C@@H](C)Oc2ccc(NC(=O)Cc3ccccc3)cc2C(=O)N([C@H](C)CO)C[C@@H]1C	.	.	.	.	2	.
COc1cccc(-c2cn(CC[C@H]3CC[C@@H](NS(=O)(=O)c4ccccc4Cl)[C@@H](CO)O3)nn2)c1	.	.	.	.	2	.
Fc1ccccc1-c1nc(-c2ccc(Cl)cc2)no1	-1	46	-5	.	49*	.
O=S(=O)(c1ccc(F)cc1)N1C[C@H]2[C@@H](c3ccccc31)[C@H](CO)N2Cc1ccccc1Cl	.	.	.	.	6	.
Cc1cc(C(=O)CN2C(=O)NC(CC(C)C)C2=O)c(C)n1C1CC1 (stereo unspecified)	-3	29	-4	5	43*	.
COc1ccc(-c2nc(CS(=O)CC(=O)NC3CCC(C)CC3)c(C)o2)cc1OC (stereo unspecified)	0	45	-3	12	77*	32
COc1ccc(/C=C/C(=O)Nc2cc(C)nn2-c2nc3ccccc3[nH]2)cc1	-2	92*	-3	8	.	1
COc1ccc(-c2cnc3cccnn23)cn1	.	.	.	0	11	.
N#C/C(=N\Nc1ccccc1[N+](=O)[O-])C(=N)N1CCCCC1	-3	57	-12	54*	51*	8
O=C(/C=C/c1ccccc1)NCCC1=CCCCC1	0	40	3	28	71*	1
CC(C)N(Cc1nccn1C)C(=O)CC1C(=O)NCCN1Cc1ccc(F)cc1 (stereo unspecified)	-1	-11	1	-1	4	10
SMILES	A3A deaminase	MITF TRPM1 HTS	A3G deaminase	Wnt act	esBAF inh	PHOSPHO1 inh
C[C@H]1CN([C@@H](C)CO)S(=O)(=O)c2ccc(-c3ccncc3)cc2O[C@@H]1CN(C)C	.	.	.	.	-3	.
O=C(COC(=O)C12CC3CC(CC(O)(C3)C1)C2)Nc1ccc(Br)cc1F	1	129*	-6	?	17	.
COc1ccccc1C(=O)Nc1cc2cc(Br)ccc2oc1=O	1	-2	2	-16	27*	-35
COC(=O)c1c(NS(=O)(=O)Cc2ccccc2)sc2c1CCCC2	-3	-9	4	.	0	71*
Cn1cc(Br)c(C(=O)NNC(=O)c2ccc(Cl)cc2)n1	1	19	-7	51*	30	-1
C[C@@H]1CN([C@H](C)CO)C(=O)c2cc(NC(=O)C3CCCCC3)ccc2O[C@@H](C)CCCCO[C@H]1CN(C)C(=O)c1ccncc1	.	.	.	.	1	.
